Screens as filed in PubChem BioAssay.
Rows were chosen to be rich in hits. Some 3.4% of all compounds tested hit in one or more screens of this group.
USP28 inh: inhibitors of human USP28 deubiquitinase | purified USP28, Ub-rhodamine cleavage fluorescence, 30 min | inhibition, % at 25 µM | 47,000 tested, 3% active | AID 1645857, 2021
OTUD3 block: inhibitors of human OTUD3 deubiquitinase | 47,000 tested, 0.7% active | AID 1645858, 2021 | OTU domain-containing protein 3 (Homo sapiens), Q5T2D3 | purified OTUD3, Ub-rhodamine fluorescence, 2 h | inhibition, % at 25 µM
Target sequence (Q5T2D3 whole entry, looked up, the tested form may be a part): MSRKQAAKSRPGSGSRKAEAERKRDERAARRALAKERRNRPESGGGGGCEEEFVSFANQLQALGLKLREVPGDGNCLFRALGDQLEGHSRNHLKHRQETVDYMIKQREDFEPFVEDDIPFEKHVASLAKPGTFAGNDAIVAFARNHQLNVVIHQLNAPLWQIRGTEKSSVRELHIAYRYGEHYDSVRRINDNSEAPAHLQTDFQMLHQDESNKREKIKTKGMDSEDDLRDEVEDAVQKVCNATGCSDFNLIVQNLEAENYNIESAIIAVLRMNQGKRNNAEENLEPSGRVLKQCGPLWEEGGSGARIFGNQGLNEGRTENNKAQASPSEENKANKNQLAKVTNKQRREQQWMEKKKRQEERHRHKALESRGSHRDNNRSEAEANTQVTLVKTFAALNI
* hit, by the source's call. No stated cut-off is given here; in the data, active means inhibition above about 30%; inactive means the rest.

Screening O=C(NC(c1ccccc1)c1nnc(N2CCOCC2)o1)c1ccccc1Cl (stereo unspecified) returned USP28 inh 9 and OTUD3 block 21.
Screening CCCN1C(=O)C2C(C(=O)Nc3ccc(Oc4ccccc4)cc3)C3C=CC2(O3)C1C(=O)NC1CCCCC1 (stereo unspecified) returned USP28 inh -7 and OTUD3 block 4.
Screening CCn1c(NC(=O)c2cccnc2N2CCCC2)nc2ccccc21 returned USP28 inh 0 and OTUD3 block -1.
`CCN(CC)C(=O)c1nc2c(s1)CCN(C(=O)c1cc(C)on1)CC2` gave USP28 inh -9 and OTUD3 block -2.
For CN1C(=O)c2cc(S(=O)(=O)Nc3cccc(F)c3)ccc2Oc2cccnc21 the results were USP28 inh -1 and OTUD3 block -6.
Screening O=C(N1CCN(Cc2noc(-c3ccccc3)n2)CC1)C(F)(F)F returned USP28 inh 0 and OTUD3 block 9.
Screening COc1ccc(NC(=O)CSc2nc(N)c3c4c(sc3n2)COC(C)(C)C4)cc1 returned USP28 inh -5 and OTUD3 block 8.
O=C(Cc1cccc(F)c1)N1CCC(Nc2ncnc3c2CCC3)C1 (stereo unspecified) was read as USP28 inh -6 and OTUD3 block -7.
`Cc1oc(-c2ccc(C(=O)NCC3COCCO3)cc2)nc1CN1CCc2ccccc21` (stereo unspecified) gave USP28 inh 57* and OTUD3 block -26.
CCOc1ccc(N(C)S(=O)(=O)c2ccc(C)c(C(=O)OCC(=O)N(Cc3ccccc3)C(C)(C)C)c2)cc1 was read as USP28 inh 4 and OTUD3 block 3.
Cc1ccc(C(=O)NCC2COCCO2)cc1NC(=O)c1nsc2ccccc12 (stereo unspecified) was read as USP28 inh -5 and OTUD3 block -8.
Screening Cc1ccc(CS(=O)(=O)c2cn(CC(=O)NCc3ccco3)c3ccccc23)cc1 returned USP28 inh 24 and OTUD3 block 15.
For COc1cccc(OCCCSc2nc3ccccc3[nH]2)c1 the results were USP28 inh 41* and OTUD3 block -2.
`COc1ccc(CC(=O)Nc2nc(-c3ccco3)c(-c3ccco3)s2)cc1` gave USP28 inh 32* and OTUD3 block 62*.
`COc1cc(NC(=O)c2cc(-c3ccncc3)n(-c3ccc(F)cc3)n2)cc(OC)c1` gave USP28 inh 71* and OTUD3 block -4.
Screening CCn1c(SCC(=O)N2c3ccccc3CC2C)nnc1-c1ccc2c(c1)OCCO2 (stereo unspecified) returned USP28 inh 3 and OTUD3 block 3.
CCn1c(=O)c(CCC(=O)N2CCN(c3ccccc3F)CC2)nc2c(C)nn(-c3ccccc3)c21 was read as USP28 inh 0 and OTUD3 block 4.
`COc1cccc(NC(=O)c2cnc3c(c2)c(=O)n(C)c(=O)n3C)c1` gave USP28 inh 41* and OTUD3 block 19.
For Cc1cccc(OCCCSc2nc3ccccc3[nH]2)c1 the results were USP28 inh 45* and OTUD3 block 16.
For COc1ccc(C(=O)CCN2CCOCC2)cc1[N+](=O)[O-] the results were USP28 inh 2 and OTUD3 block 36*.
Screening CCOC(=O)c1ccc(OCc2nc(-c3ccc(OC)c(OC)c3)no2)cc1 returned USP28 inh -5 and OTUD3 block 0.
CCn1ccc2c(cc(C(=O)Nc3cccc(C)c3C)n2C)c1=O was read as USP28 inh 31* and OTUD3 block -4.
For O=c1c2ccccc2nc(CSc2nc3ccc4[nH]snc4c3n2)n1-c1ccccc1 the results were USP28 inh 51* and OTUD3 block 23.
For COc1ccc(S(=O)(=O)Nc2ccc3c(c2)CCCN3S(C)(=O)=O)cc1 the results were USP28 inh 0 and OTUD3 block 2.
For COc1ccc(-n2nnc(C(=O)N3CCN(c4ccccc4Cl)CC3)n2)cc1 the results were USP28 inh 33* and OTUD3 block 24.
Screening CCCOc1ccc(CNC(=O)C2CCN(c3ccncc3)CC2)cc1 returned USP28 inh 35* and OTUD3 block -5.
Screening O=C(Nc1ccc2c(c1)OCCO2)Nc1ccccc1OCc1cc(=O)n2ccccc2n1 returned USP28 inh 8 and OTUD3 block -5.
COc1ccc2c(c1)C(=O)C/C(=C\c1ccc(Cl)cc1)C2 was read as USP28 inh 16 and OTUD3 block 18.
For O=C(Nc1cc(F)ccc1F)c1ccn(COc2ccc(F)c(Cl)c2)n1 the results were USP28 inh 19 and OTUD3 block 15.
Screening Cc1cc2c3c([nH]c2cc1S(=O)(=O)NCc1ccc2c(c1)OCO2)CCCC3=O returned USP28 inh 31* and OTUD3 block 13.
